Our source for the outcome and AC50 values is PubChem BioAssay (EPA / NIEHS).

The nature of assay [1]: CCTE_Harrill_HTTr_Viability_MCF7: CCTE's 6-hour Cell Viability Assessment for the High-Throughput Transcriptomics (HTTr) Platform, in MCF-7 cells cultured in DMEM + 10% fetal bovine serum, Harrill Lab (AID 2284010). Summed up: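 MCF-7 cells in DMEM + 10% FBS, 384-well, exposed 6 h to an eight-point dilution series. Membrane integrity scored by high-content imaging of propidium iodide exclusion; bidirectional fit versus DMSO.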

A short description of assay [2]: CCTE_Harrill_HTTr_Apoptosis_MCF7: CCTE's 6-hour Apoptosis Assessment for the High-Throughput Transcriptomics (HTTr) Platform, in MCF-7 cells cultured in DMEM + 10% fetal bovine serum, Harrill Lab (AID 2284011). Summed up:
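Apoptosis in MCF-7 cells grown in DMEM with 10% fetal bovine serum was scored after a six hour exposure by high content imaging of caspase-3/7 activation (CellEvent Caspase 3/7 Green), with DMSO serving as negative control and baseline.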

The nature of assay [3]: CCTE_Harrill_HTTr_CellCount_MCF7: CCTE's Cell Proliferation Assessment for the High-Throughput Transcriptomics (HTTr) Platform, Harrill Lab (AID 2284012; active = hit-call score of the fitted dose curve at least 0.9, where 1 is the maximum;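 note: cells exposed to compound for six hours; intended direction is loss of nuclei count meaning fewer cells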). Summed up:
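MCF7 cells exposed 6 hours to an eight-point dilution series; Hoechst-stained nuclei counted by high-content imaging. Bidirectional curve fitting against DMSO baseline.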

Assay [4] deals with Estrogen receptor (Homo sapiens) (UniProt P03372). Nature of the assay: CCTE_Deisenroth_AIME_384WELL_LUC_Active: CCTE's 384-well Estrogen Receptor Transactivation Assay with AIME metabolic competence (ERTA luciferase; metabolism positive), Deisenroth Lab (AID 2284030; active = hit-call score of the fitted dose curve at least 0.9, where 1 is the maximum). In a few lines:
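Estrogenic luciferase signal in VM7Luc4E2 cells is measured at 24 hour, after chemicals have been preconditioned 2 hours with PB/BNF-induced rat hepatic S9 in alginate. Gain of signal is fitted relative to 17beta-estradiol, across 0.002 - 200 uM.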

Assay [5] is described as follows: CCTE_Deisenroth_AIME_384WELL_CTox_Active: Cytotoxicity Assessment (CTOX) in CCTE's 384-well Estrogen Receptor Transactivation Assay with AIME metabolic competence (metabolism positive), Deisenroth Lab (AID 2284037; active = hit-call score of the fitted dose curve at least 0.9, where 1 is the maximum;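 note: chemicals first conditioned 2 h by alginate-bound induced rat liver S9 before cells; activity means signal loss indicating cell death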). Summed up: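 Chemicals pre-incubated 2 hours with alginate-immobilised phenobarbital/beta-naphthoflavone-induced male Sprague Dawley rat liver S9, then conditioned medium applied 24 hour to VM7Luc4E2 cells. Viability by fluorogenic protease substrate; 10-point series 0.002 - 200 uM.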

Assay [6] is described as follows: CCTE_Shafer_MEA_acute_burst_number: CCTE's Neural Acute Assay for Single-Electrode Bursts, Shafer Lab (AID 2284013). In a few lines: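 Primary rat cortical neurons on 16-electrode MEA wells, treated on DIV 13 or 15 with compound at 0.03-40 uM. Single-electrode burst count from 40-min recordings at 37 C before and after exposure; percent change from baseline per well, DMSO negative control.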

The nature of assay [7]: CCTE_Shafer_MEA_acute_burst_duration_mean: CCTE's Neural Acute Assay for Mean Burst Duration, Shafer Lab (AID 2284014).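 Note: hits are decreases in mean burst duration relative to DMSO controls.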 In a few lines:
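Rat primary cortical neurons on 48-well MEA, treated at DIV 13 or 15 with 0.03-40 uM in at least 3 wells. Value is percent change in mean burst duration, comparing 40 min recordings at 37 C before and during exposure.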

Assay [8] is described as follows: CCTE_Shafer_MEA_acute_per_burst_spike_number_mean: CCTE's Neural Acute Assay for Average Number of Spikes Per Burst, Shafer Lab (AID 2284015).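 Note: hits are decreases in mean spikes per burst versus baseline.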 Summed up: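 We recorded spontaneous network firing of rat cortical neurons for 40 min before and 40 min during exposure to compound at 0.03-40 uM, at 37 C. Spikes were detected adaptively at 8x rms noise, and the change in average spikes per burst was fitted against DMSO.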

Assay [9] can be described thus: CCTE_Shafer_MEA_acute_interburst_interval_mean: CCTE's Neural Acute Assay for Mean Interburst Interval, Shafer Lab (AID 2284016).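 Note: percent change of mean interburst interval versus each well's own pre-dose baseline; curves fitted for decrease in interburst interval relative to DMSO.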 In a few lines:
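MEA recording of spontaneous network bursting in primary rat cortical cultures; mean interburst interval was compared before and after a 40-min compound exposure (0.03-40 uM) and expressed as percent change, relative to DMSO.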

The nature of assay [10]: CCTE_Shafer_MEA_acute_burst_percentage_mean: CCTE's Neural Acute Assay for Percentage of Spikes in a Burst, Shafer Lab (AID 2284017). Summed up:
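Compounds were tested at 0.03-40 uM on primary rat cortical neuron networks grown over microelectrodes, with at least three wells per compound. Spontaneous firing was recorded for 40 min before and 40 min after dosing, and the change in burst percentage was computed per well.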

Assay [11] in a line: CCTE_Shafer_MEA_acute_per_network_burst_spike_number_mean: CCTE's Neural Acute Assay for Average Number of Spikes in a Network Burst, Shafer Lab (AID 2284019). In a few lines:
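Rat primary cortical neurons on 48-well MEA at DIV 13 or 15, 37 C; compounds 0.03-40 uM, at least three wells each. 40-min baseline then 40-min exposure recording; percent change in mean spikes per network burst.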

Assay [12] is described as follows: CCTE_Shafer_MEA_acute_per_network_burst_spike_number_std: CCTE's Neural Acute Assay for Standard Deviation of Number of Spikes in a Network Burst, Shafer Lab (AID 2284020).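 Note: fitted for decrease in spike-number SD versus DMSO so actives lower it.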 Summed up: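 Rat primary cortical neurons on 48-well MEA (16 electrodes/well), treated DIV 13 or 15 at 0.03-40 uM, ≥3 wells per compound. 40 min recordings at 37 C before and after dosing; value is percent change in network-burst spike-number SD, negative direction vs DMSO.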

Assay [13] can be described thus: CCTE_Shafer_MEA_acute_per_network_burst_electrodes_number_mean: CCTE's Neural Acute Assay for Mean Number of Electrodes in a Network Burst, Shafer Lab (AID 2284021).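 Note: curves fitted for decreases only so hits reduce electrodes per burst.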 In a few lines: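 Percent change from baseline in average electrode count per network burst, rat cortical cultures on 48-well MEAs; 40-min recordings each side of exposure, DIV 13 or 15; threshold 8x rms noise; DMSO as negative control.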

Assay [14] is described as follows: CCTE_Shafer_MEA_acute_network_burst_percentage: CCTE's Neural Acute Assay for Percentage of Network Bursts, Shafer Lab (AID 2284022).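 Note: curves fitted for loss so actives lower network burst percentage.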 In a few lines: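 On DIV 13 or 15, at least three wells of rat cortical neurons per compound are dosed at 0.03-40 uM. Spontaneous firing is detected at 8x rms noise for 40 min before and after dosing at 37 C. The percent change in network-burst spike share is reported.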

Assay [15] is described as follows: CCTE_Shafer_MEA_acute_cross_correlation_area: CCTE's Neural Acute Assay for Area of Cross Correlation, Shafer Lab (AID 2284024).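 Note: area under pooled inter-electrode spike cross-correlation near zero lag as percent change from own baseline; curves fitted for loss of cross-correlation area so actives lower synchrony.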 Summed up: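 Extracellular recordings from cultured rat cortical neurons measure network synchrony as cross-correlation area; each well's post-compound value (0.03-40 uM, 40 min) is compared with its own 40 min baseline to give percent change.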

Assay [16] can be described thus: CCTE_Shafer_MEA_acute_cross_correlation_HWHM: CCTE's Neural Acute Assay for Cross Correlation at Half Width at Half Maximum, Shafer Lab (AID 2284026).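 Note: percent change per well from pre-dose baseline in spike cross-correlogram half width; hits are a decrease in cross-correlogram half width relative to DMSO.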 Summed up: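 Percent change in cross-correlogram half width at half maximum, narrower meaning more synchrony, was derived per well from paired 40-min recordings before and during exposure to 0.03-40 uM compound in rat cortical cultures at 37 C.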

Assay [17] can be described thus: CCTE_Shafer_MEA_acute_synchrony_index: CCTE's Neural Acute Assay for Synchrony, Shafer Lab (AID 2284027).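 Note: network synchrony index of spontaneous spiking in primary rat cortical neurons on MEAs; fitted for loss of signal so actives lower synchrony relative to DMSO.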 Summed up: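 Primary rat cortical neurons on 48-well MEAs, dosed at 0.03–40 uM on DIV 13 or 15. Spikes are recorded for 40 min at 37C before and after exposure, and synchrony index (0–1) is expressed as percent change from baseline per well.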
Assay [18] can be described thus: CCTE_Shafer_MEA_dev_per_burst_spike_percent: CCTE's Neural Network Formation Assay for Percent of Spikes in a Burst, Shafer Lab (AID 2284032). Summed up: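 Rat primary cortical neurons on 16-electrode MEA wells, dosed from plating day 0 for 12 days with renewal on DIV 5 and 9; spikes-in-bursts percentage averaged over bursting electrodes, collapsed as AUC across days 5, 7, 9, 12; loss direction versus DMSO.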

SMILES strings stand for the structures. Inconclusive results are not listed. The source made the active and inactive calls. Rule for the calls, unless noted: active = hit-call score of the fitted dose curve at least 0.9, where 1 is the maximum; inactive = score below 0.9.

Chain of Estrogen receptor (Homo sapiens) (P03372 whole entry, looked up): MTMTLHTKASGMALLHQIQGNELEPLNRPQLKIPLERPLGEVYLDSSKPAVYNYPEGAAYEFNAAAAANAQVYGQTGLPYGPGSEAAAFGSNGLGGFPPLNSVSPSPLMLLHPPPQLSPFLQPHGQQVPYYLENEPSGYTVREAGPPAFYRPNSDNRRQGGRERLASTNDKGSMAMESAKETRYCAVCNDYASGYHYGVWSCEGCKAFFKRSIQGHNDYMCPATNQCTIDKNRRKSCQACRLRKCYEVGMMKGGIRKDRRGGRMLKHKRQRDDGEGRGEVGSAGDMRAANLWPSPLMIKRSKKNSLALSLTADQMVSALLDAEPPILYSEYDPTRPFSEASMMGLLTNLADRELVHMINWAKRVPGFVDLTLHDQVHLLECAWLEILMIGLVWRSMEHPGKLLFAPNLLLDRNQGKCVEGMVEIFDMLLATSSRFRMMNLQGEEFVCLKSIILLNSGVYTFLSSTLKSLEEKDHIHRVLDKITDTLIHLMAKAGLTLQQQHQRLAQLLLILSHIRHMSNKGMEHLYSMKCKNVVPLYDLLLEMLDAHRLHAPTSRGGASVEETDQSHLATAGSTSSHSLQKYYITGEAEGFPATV

On to `CN(C)c1ccc(Cc2ccc(N(C)C)cc2)cc1`, for which the outcome in assay [1] was inactive.

In the case of `Cc1ccc(C)c(O)c1`, the result in [1] was inactive.

As to `O=C(O)CC(O)C(=O)O` (stereo not given), the result in assay [1] was inactive.

With `CCOCCO`, the outcome in assay [1], in assay [2] and in assay [3] was inactive.

Regarding `Fc1ccccc1[C@@H](F)COC1CCC(Nc2ncnc3[nH]ncc23)CC1` (stereo not given in full), the result in assay [1], in assay [2] and in assay [3] was inactive.

In the case of `COC(=O)c1c(Cl)c(Cl)c(C(=O)OC)c(Cl)c1Cl`, the outcome in assay [1], in [2] and in [3] was inactive.

As for `CC(=O)c1ccc2c(c1)[C@H](NC(=O)c1ccc(F)cc1)[C@@H](O)C(C)(C)O2`, the outcome in [1], in assay [2] and in [3] was inactive.

For the compound `CC(C)CC(C)(O)C#CC(C)(O)CC(C)C` (stereo not given), the result in [1] and in assay [2] was inactive.

For `COC(=O)CC(=O)OC`, the outcome in assay [1], in [2] and in [3] was inactive.

In the case of `CCCCCCCCCCCCCCCO`, the outcome in [1] and in assay [2] was inactive.

Take `O=C(NS(=O)(=O)/C=C/c1ccccc1)c1ccc(F)cc1Cl`: the result in assay [1] and in assay [2] was inactive.

On to `CC(C)CCCCCCOC(=O)c1ccc(C(=O)OCCCCCCC(C)C)c(C(=O)OCCCCCCC(C)C)c1`, for which the outcome in [1], in assay [2] and in assay [3] was inactive.

With `CCn1nc(Cc2ccccc2)cc1C1CCN(C[C@H]2C[C@H](N(C)[C@@H](C(=O)O)C(C)C)C[C@@H]2c2cccc(F)c2)CC1`, the result in assay [1], in [2] and in assay [3] was inactive.

Take `C1N2CN3CN1CN(C2)C3`: the outcome in [1] was inactive.

Take `CC/C(=C\C(=N/O)C(N)=O)C(C)[N+](=O)[O-]` (stereo not given): the result in assay [1] and in assay [3] was inactive.

In the case of `CCCC(=O)OCC`, the outcome in [1], in [2], in assay [3] and in assay [4] was inactive.

Consider `CCOC(=O)COc1ccc2c(c1)CC(NCC(O)c1cccc(Cl)c1)CC2` (stereo not given), for which the outcome in assay [1] and in assay [3] was inactive.

As for `O=c1n(CC2CO2)c(=O)n(CC2CO2)c(=O)n1CC1CO1` (stereo not given), the outcome in [1], in [2] and in assay [4] was inactive. Also, the AC50 in assay [5] is 136 µM (active).

In the case of `Cn1c(=O)cc(Oc2ccc(F)cc2F)c2cnc(NCC(C)(C)O)nc21`, the result in [1], in assay [2], in [4] and in assay [5] was inactive.

In the case of `CCCCCCCCO`, the outcome in assay [1], in assay [2], in [4] and in assay [5] was inactive.

For the compound `CC(C)c1cccc(C(C)C)c1N1C(=O)c2ccc(O)cc2C1=O`, the outcome in assay [1], in [2], in [3] and in [5] was inactive.

For `O=C(O)c1cc(N=Nc2ccc(S(=O)(=O)Nc3ccccn3)cc2)ccc1O`, the result in assay [1], in assay [2], in assay [3], in assay [7], in assay [8] and in assay [9] was inactive. For the same compound, the compound was called inactive in [10], in assay [11], in assay [12], in assay [13], in assay [14] and in [15]. For the same compound, the compound was called inactive in assay [16] and in assay [17]. The values for the AC50 in assay [6] and in assay [5] were 0.0299 µM (active) and 100 µM (active), respectively.

Turning to `O=C1CCC(N2C(=O)c3ccccc3C2=O)C(=O)N1` (stereo not given), the result in assay [1], in [2], in assay [3] and in [18] was inactive.
